Results published in the supplement of paper PMC11732987, “Enantioselective OTUD7B fragment discovery through chemoproteomics screening and high-throughput optimisation” (Communications Chemistry, 2025).

Assays:
Assay in all cases: log2 ratio of Biotin-Ahx-Ub-VS probe labelling (fragment/DMSO); higher = less target engagement (more negative = stronger competition), active = hit call of the paper (q ≤ 0.05, log2 ratio ≤ -1)
Conditions in all cases: compound concentration: 200 uM; treatment time: 3 h
USP42 = molecular target: T1, USP42 (UniProt Q9H9J4)
T1 sequence (whole entry): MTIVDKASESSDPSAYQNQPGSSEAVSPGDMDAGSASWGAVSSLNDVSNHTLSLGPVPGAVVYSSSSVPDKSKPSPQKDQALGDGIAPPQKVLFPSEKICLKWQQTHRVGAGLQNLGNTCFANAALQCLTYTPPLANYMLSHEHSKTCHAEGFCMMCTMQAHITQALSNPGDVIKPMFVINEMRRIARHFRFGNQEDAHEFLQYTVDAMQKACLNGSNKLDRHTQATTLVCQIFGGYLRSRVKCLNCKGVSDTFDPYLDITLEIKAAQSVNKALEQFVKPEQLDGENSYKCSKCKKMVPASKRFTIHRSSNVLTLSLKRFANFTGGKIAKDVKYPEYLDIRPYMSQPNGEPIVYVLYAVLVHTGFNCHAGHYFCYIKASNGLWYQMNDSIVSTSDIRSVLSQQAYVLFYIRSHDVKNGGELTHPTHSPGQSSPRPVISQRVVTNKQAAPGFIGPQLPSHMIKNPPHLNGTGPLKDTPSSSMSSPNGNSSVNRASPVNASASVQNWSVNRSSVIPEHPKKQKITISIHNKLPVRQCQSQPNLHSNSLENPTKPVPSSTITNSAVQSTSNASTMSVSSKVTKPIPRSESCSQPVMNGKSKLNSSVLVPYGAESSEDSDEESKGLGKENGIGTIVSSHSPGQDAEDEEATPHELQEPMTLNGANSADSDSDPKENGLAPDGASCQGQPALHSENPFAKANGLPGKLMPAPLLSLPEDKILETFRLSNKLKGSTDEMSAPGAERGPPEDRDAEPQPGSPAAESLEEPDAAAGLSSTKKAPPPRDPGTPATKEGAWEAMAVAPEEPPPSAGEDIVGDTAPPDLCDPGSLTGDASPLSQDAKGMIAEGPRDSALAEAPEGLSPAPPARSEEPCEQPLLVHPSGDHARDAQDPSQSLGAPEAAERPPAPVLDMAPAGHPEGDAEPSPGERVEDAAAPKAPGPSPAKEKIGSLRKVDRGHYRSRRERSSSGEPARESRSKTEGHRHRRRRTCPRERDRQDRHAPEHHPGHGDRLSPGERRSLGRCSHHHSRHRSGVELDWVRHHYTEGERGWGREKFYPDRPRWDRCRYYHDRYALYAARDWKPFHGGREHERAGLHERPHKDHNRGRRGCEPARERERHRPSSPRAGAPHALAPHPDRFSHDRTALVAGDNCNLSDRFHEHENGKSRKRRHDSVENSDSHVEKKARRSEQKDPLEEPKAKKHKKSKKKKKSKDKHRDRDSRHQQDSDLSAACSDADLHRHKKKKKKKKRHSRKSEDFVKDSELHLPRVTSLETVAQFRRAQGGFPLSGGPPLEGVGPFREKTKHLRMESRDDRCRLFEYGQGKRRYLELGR
Method in brief: (§1)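 Labelled DUBs from HEK293T lysate were NeutrAvidin-enriched, digested with LysC and trypsin, and run by diaPASEF LC-MS/MS. Before that, each 495 µg sample in Tris/CHAPS/IGEPAL buffer with protease inhibitors was treated in triplicate with fragment at 200 µM or vehicle for 3 h, then with Biotin-Ahx-Ub-VS at 0.5 µM final for 1 h. Values are average log2 ratios of fragment over vehicle by unpaired t-test, based on global-median-normalised Spectronaut label-free quantities from proteins with ≥2 unique peptides.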

USP46 = USP46 (UniProt P62068)
Method in brief: as §1

USP47 = molecular target: T2, USP47 (UniProt Q96K76)
T2 sequence (whole entry): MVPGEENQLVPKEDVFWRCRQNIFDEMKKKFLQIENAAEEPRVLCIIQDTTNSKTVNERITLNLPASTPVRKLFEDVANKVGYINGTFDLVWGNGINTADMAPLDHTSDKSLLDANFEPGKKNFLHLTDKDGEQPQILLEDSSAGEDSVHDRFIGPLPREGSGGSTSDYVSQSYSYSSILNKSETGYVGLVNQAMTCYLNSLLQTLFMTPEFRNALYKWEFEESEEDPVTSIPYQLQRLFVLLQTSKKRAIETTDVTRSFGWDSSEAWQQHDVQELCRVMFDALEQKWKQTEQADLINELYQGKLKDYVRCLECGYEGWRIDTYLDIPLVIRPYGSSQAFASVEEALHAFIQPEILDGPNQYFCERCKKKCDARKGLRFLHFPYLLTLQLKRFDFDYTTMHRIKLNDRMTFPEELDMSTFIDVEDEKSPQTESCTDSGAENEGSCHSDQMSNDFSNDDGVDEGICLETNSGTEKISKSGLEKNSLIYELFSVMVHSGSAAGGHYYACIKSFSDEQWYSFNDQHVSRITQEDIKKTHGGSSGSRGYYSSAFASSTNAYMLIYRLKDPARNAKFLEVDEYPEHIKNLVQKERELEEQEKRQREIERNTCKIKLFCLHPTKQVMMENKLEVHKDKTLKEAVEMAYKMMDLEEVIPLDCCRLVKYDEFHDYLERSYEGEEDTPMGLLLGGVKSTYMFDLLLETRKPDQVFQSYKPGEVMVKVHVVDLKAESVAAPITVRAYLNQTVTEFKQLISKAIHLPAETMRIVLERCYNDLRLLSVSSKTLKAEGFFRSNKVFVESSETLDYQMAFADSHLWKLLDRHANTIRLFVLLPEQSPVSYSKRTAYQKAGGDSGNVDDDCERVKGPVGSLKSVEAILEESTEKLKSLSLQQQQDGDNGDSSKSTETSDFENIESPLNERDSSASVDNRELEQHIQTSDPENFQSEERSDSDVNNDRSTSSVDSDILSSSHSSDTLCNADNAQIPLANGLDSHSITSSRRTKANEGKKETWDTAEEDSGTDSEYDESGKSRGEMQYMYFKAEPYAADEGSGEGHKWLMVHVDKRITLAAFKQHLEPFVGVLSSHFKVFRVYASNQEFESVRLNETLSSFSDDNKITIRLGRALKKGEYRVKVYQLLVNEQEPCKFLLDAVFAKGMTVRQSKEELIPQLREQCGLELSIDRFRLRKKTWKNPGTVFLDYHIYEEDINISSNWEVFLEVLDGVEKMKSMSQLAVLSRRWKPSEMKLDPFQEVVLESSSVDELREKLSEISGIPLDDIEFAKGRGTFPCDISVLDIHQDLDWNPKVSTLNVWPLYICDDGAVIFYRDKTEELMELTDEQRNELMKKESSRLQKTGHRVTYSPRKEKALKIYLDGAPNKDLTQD
Method in brief: as §1

USP48 = molecular target: T3, USP48 (UniProt Q86UV5)
T3 sequence (whole entry): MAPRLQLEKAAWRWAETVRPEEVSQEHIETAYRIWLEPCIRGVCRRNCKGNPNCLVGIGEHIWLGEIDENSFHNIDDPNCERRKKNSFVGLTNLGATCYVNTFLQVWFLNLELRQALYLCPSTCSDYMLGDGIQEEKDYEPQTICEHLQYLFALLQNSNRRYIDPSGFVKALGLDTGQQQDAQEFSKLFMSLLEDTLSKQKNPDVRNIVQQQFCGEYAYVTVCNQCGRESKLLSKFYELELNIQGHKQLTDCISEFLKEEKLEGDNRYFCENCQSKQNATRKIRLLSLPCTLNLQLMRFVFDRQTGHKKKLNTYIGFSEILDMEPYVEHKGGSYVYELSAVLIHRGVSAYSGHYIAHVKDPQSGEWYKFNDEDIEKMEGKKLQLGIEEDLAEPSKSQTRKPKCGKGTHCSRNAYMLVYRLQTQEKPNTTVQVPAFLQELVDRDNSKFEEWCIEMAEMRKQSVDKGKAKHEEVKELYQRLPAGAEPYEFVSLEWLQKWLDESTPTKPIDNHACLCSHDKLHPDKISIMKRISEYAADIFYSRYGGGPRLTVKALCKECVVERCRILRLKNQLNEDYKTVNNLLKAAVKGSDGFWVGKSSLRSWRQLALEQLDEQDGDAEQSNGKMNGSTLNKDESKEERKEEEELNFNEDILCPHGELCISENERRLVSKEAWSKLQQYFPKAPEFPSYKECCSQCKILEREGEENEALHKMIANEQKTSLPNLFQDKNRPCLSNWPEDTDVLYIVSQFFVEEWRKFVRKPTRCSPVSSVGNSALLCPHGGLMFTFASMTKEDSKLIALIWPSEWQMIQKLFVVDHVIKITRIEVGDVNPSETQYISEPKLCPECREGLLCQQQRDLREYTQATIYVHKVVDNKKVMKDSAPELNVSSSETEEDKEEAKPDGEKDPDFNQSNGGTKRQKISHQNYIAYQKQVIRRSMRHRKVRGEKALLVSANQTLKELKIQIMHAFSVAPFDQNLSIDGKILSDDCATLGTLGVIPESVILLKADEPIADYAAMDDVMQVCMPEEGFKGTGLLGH
Method in brief: as §1

USP5 = molecular target: T4, USP5 (UniProt P45974)
T4 sequence (whole entry): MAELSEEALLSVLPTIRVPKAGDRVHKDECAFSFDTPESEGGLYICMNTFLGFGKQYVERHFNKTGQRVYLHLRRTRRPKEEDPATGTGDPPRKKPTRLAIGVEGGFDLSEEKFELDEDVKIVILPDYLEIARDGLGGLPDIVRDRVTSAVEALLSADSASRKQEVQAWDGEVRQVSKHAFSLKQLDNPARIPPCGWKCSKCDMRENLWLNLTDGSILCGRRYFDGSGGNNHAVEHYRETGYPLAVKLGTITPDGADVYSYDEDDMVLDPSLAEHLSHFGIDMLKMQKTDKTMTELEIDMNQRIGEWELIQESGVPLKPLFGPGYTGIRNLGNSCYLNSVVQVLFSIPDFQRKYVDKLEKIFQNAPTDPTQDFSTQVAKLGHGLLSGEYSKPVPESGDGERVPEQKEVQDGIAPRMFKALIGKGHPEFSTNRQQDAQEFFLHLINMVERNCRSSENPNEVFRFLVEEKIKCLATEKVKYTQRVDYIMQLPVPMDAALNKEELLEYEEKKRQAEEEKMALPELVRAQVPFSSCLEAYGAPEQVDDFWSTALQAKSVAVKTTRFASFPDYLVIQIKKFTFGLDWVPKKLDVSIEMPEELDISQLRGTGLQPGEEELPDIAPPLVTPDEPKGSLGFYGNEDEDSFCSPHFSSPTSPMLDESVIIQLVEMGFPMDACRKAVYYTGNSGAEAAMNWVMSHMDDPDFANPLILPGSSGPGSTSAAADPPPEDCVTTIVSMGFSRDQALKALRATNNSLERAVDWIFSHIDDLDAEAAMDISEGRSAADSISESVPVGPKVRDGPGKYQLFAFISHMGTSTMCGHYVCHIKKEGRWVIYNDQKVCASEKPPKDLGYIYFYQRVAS
Method in brief: as §1

USP54 = USP54 (UniProt Q70EL1)
Method in brief: as §1

USP7 = USP7 (UniProt Q93009)
Method in brief: as §1

USP8 = molecular target: T5, USP8 (UniProt P40818)
T5 sequence (whole entry): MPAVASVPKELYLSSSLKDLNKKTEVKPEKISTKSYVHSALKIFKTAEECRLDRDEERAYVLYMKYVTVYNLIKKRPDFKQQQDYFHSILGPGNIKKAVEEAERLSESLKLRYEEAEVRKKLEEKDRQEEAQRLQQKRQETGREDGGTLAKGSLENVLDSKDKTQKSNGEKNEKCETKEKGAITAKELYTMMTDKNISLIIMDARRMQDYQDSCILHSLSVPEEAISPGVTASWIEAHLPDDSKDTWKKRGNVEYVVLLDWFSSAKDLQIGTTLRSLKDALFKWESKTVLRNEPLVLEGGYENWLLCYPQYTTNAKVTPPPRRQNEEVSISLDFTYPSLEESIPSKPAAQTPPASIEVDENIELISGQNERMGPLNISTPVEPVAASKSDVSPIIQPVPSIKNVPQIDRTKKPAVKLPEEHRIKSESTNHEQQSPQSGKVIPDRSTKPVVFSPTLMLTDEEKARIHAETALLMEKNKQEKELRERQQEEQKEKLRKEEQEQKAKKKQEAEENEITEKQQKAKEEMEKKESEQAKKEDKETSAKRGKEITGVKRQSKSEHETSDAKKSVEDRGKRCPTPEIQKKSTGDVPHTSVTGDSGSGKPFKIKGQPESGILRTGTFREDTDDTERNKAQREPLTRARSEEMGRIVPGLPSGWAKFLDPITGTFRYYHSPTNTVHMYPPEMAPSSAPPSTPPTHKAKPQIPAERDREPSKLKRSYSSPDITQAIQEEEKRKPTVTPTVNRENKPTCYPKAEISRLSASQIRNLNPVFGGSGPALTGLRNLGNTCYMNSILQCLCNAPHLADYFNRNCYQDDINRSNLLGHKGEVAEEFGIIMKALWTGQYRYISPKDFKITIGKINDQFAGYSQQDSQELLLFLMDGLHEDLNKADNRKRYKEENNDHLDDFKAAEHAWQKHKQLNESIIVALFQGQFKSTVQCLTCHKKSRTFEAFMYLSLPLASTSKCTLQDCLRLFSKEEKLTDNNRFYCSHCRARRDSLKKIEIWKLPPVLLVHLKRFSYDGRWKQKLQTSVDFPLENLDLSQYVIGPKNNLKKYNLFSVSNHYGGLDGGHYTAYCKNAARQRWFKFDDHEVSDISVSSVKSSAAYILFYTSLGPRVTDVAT
Method in brief: as §1

Measured: log2 ratio of Biotin-Ahx-Ub-VS probe labelling

USP54, sequence (Q70EL1 whole entry): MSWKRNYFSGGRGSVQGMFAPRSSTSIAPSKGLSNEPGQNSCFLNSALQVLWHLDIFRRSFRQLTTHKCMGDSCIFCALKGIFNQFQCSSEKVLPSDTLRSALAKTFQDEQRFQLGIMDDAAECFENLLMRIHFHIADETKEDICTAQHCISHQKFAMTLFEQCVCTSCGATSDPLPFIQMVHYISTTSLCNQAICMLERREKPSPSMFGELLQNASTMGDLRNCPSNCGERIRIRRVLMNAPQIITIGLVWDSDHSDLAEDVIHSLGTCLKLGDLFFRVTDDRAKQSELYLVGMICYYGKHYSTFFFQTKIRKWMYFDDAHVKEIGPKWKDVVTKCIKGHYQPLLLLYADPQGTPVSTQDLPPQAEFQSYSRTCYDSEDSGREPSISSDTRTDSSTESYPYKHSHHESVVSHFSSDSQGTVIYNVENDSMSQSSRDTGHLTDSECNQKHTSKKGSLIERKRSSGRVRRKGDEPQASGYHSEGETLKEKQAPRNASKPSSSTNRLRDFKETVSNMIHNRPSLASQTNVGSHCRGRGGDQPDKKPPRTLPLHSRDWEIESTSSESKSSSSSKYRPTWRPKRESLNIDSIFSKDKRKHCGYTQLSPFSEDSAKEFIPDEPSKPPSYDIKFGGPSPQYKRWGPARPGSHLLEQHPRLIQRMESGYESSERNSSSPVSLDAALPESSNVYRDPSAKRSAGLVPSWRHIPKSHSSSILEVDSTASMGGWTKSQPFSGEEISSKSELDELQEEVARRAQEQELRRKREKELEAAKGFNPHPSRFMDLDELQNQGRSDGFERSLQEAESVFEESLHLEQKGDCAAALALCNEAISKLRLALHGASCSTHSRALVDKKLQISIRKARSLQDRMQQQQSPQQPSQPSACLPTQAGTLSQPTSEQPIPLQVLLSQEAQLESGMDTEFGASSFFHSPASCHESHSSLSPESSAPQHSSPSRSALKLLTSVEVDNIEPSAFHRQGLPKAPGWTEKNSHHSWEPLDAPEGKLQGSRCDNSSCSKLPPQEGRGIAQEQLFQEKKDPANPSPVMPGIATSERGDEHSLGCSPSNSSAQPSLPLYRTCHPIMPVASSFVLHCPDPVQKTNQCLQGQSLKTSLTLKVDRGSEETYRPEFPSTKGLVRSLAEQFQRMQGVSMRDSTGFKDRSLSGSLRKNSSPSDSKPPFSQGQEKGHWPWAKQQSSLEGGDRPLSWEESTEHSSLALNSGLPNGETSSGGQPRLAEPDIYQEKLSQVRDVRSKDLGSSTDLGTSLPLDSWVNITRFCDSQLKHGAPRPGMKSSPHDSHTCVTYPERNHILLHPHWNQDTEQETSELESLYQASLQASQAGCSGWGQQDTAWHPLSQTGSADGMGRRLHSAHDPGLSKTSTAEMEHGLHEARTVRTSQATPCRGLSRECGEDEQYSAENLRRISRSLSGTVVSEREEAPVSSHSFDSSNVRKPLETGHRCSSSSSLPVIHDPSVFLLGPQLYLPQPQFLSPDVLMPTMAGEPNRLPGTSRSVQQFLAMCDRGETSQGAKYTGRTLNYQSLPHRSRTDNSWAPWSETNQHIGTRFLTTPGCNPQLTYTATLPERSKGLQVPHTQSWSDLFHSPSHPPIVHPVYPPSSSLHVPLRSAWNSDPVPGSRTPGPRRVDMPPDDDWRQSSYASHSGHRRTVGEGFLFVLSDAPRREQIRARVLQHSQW
USP7, sequence (Q93009 whole entry, looked up): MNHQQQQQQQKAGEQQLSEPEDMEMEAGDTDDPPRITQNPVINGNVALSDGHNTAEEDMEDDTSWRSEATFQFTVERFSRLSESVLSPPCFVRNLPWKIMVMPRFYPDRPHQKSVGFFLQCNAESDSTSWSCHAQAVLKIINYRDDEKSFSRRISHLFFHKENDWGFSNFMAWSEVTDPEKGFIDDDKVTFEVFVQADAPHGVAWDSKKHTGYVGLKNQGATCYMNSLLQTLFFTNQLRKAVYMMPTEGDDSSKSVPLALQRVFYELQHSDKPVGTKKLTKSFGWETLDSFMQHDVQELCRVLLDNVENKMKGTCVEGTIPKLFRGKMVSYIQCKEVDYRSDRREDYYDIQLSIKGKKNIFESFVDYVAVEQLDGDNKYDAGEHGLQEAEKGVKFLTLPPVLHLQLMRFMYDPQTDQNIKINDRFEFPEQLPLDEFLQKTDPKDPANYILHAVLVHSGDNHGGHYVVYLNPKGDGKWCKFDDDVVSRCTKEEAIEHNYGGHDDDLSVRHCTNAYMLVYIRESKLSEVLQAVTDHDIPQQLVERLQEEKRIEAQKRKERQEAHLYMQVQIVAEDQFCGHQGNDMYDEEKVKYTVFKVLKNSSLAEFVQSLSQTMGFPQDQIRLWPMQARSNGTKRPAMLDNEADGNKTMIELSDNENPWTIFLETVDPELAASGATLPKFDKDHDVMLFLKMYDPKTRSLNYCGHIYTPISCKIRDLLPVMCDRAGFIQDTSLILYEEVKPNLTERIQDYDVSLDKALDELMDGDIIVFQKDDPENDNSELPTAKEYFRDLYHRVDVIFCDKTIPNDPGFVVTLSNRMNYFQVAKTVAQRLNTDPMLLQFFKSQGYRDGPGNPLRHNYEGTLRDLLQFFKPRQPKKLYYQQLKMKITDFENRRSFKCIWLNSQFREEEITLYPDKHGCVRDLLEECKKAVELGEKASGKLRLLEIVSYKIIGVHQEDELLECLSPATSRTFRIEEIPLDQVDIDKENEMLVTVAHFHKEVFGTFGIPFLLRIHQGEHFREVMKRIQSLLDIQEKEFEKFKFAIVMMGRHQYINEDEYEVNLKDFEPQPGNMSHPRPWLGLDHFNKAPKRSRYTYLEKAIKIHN
USP46, sequence (P62068 whole entry): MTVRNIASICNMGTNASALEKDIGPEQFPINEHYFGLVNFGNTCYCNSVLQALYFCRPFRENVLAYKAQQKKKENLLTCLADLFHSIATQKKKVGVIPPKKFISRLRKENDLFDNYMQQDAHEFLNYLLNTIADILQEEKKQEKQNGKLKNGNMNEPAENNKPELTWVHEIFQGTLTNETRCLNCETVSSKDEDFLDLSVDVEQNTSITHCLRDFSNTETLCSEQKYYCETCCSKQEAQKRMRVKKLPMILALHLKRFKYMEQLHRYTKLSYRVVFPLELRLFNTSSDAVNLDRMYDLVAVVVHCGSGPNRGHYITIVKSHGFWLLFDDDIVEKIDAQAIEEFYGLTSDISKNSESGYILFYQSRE

O=C(CCl)N1CCc2ccccc2C(O)C1 (stereo not drawn)
inactive: USP42 0.325 | USP46 -0.184 | USP47 0.0442 | USP48 -0.682 | USP5 -0.103 | USP54 0.265 | USP7 -0.687 | USP8 -0.372
